{
  "source": "PubChem BioAssay AID1778",
  "about": "(Sanford-Burnham Center for Chemical Genomics, 2009)",
  "note": "Screen size: about 290,000 compounds; about 260 (0.09%) were called active. Rule as the data show it: active = inhibition above about 50%; inactive = the rest. What follows is part of a selection rich in actives, with near analogues and random picks from the rest. Results with a measured potency or affinity are listed apart.",
  "data": [
    {"biological_target": "Kappa-type opioid receptor (Homo sapiens) (UniProt P41145)", "sequence (P41145 whole entry, looked up)": "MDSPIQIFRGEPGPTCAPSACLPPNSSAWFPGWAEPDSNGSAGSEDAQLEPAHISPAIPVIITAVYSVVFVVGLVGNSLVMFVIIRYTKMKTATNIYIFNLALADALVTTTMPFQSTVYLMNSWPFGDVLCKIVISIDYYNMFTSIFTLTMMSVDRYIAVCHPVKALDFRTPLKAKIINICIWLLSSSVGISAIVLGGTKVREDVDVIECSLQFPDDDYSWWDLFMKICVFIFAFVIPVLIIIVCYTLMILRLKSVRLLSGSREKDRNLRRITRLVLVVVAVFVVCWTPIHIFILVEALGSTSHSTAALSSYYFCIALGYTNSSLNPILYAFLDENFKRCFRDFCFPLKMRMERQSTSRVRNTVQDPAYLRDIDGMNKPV", "assay": "kappa opioid receptor blockers – cell-based, luminescence, uHTS (AID 1778)", "details": "KOR beta-arrestin recruitment, antagonist mode, hits give high values; at 10 µM unless noted", "values": [
      {"molecule": "COc1cc(/C=C2/N=C(C3CCCCC3)OC2=O)cc(OC)c1OC", "inhibition": "-1.6% (inactive)"},
      {"molecule": "COC(=O)C1=C(C(=O)OC)[C@@H]2N(C)c3ccc(OC)cc3[C@@]23C[C@@H](C(=O)OC)N(C(=O)c2cccs2)C3=N1", "inhibition": "-29.4% [at 20 µM] (inactive)"},
      {"molecule": "O=C(Nc1ccc(Oc2ccccc2)cc1)c1cnc2n(c1=O)CCS2", "inhibition": "0.1% (inactive)"},
      {"molecule": "C/C(=N\\Nc1ccc(Cl)cc1)c1ccccn1", "inhibition": "1.2% (inactive)"},
      {"molecule": "O=C(Nc1ccc(CN2CCS(=O)(=O)CC2)cc1)c1ccccc1", "inhibition": "0.1% (inactive)"},
      {"molecule": "CC(NC(=O)CN1CCCC1)C12CC3CC(CC(C3)C1)C2", "note": "(stereo not given)", "inhibition": "-12% (inactive)"},
      {"molecule": "Cc1nc2c(-c3ccc(Cl)cc3)c(C)[nH]n2c(=O)c1Cc1ccccc1", "inhibition": "51% (active)"},
      {"molecule": "C/C(=N\\NC(=O)c1cc2ccccc2cc1O)c1cccs1", "inhibition": "1.2% (inactive)"},
      {"molecule": "COc1ccccc1NC(=O)c1cc2c(CO)cnc(C)c2oc1=Nc1cccc(C(N)=O)c1", "inhibition": "21.7% (inactive)"},
      {"molecule": "COc1ccccc1N1CCN(CC(=O)c2c(C)[nH]c3ccccc23)CC1", "inhibition": "-0.2% (inactive)"},
      {"molecule": "O=C1c2cccc3cccc(c23)C(=O)N1/N=C/c1ccc(O)cc1O", "inhibition": "-17.5% (inactive)"},
      {"molecule": "O=C(CN1CCN(c2ccc(F)cc2)CC1)OCc1ccccc1", "inhibition": "21.3% (inactive)"},
      {"molecule": "CC1=NN(c2ccccc2)C(=O)/C1=C/C=C/c1ccccc1", "inhibition": "-38.6% (inactive)"},
      {"molecule": "COc1ccccc1N=Nc1ccc(O)c2ncccc12", "inhibition": "-19.2% (inactive)"},
      {"molecule": "CCCC(=O)OCCNc1cc(SCCC(=O)OC)c2nonc2c1[N+](=O)[O-]", "inhibition": "-12.2% (inactive)"},
      {"molecule": "CCN(CC(=O)Nc1ccccc1C(F)(F)F)C(=O)CCc1nc2ccccc2c(=O)[nH]1", "inhibition": "-11.6% (inactive)"},
      {"molecule": "Cc1sc2c(c1C)C(=O)NC(c1cccc(O)c1)N2", "note": "(stereo not given)", "inhibition": "9.3% (inactive)"},
      {"molecule": "CCOc1ccc2nc(NC(=O)c3cnccn3)sc2c1", "inhibition": "-3.8% (inactive)"},
      {"molecule": "Cc1csc(NC(=O)CCCc2cccs2)n1", "inhibition": "1.1% (inactive)"},
      {"molecule": "O=[N+]([O-])c1ccc(Sc2cccc[n+]2[O-])c2nonc12", "inhibition": "93% (active)"},
      {"molecule": "CC(C)N(C(=O)COC(=O)c1ccccc1C(=O)c1ccc(Cl)c([N+](=O)[O-])c1)C(C)C", "inhibition": "24.3% (inactive)"},
      {"molecule": "O=C(NCc1ccccc1)c1c(Cl)nc(Cl)c(Cl)c1Cl", "inhibition": "58.5% (active)"},
      {"molecule": "O=C(/C=C/c1cccc([N+](=O)[O-])c1)c1cccs1", "inhibition": "14.1% (inactive)"},
      {"molecule": "C/C(=N/NC(=O)c1ccccn1)c1ccc(O)cc1", "inhibition": "12.9% (inactive)"},
      {"molecule": "C#CCOCCOCCOCCNc1nc(N2CCN(C(=O)C(Cc3ccc(O)cc3)n3cc(C(N)CC(C)C)nn3)CC2)nc(N2CCN(C(=O)C(Cc3cc4ccccc4[nH]3)n3cc(C(N)Cc4ccc(O)cc4)nn3)CC2)n1", "note": "(stereo not given)", "inhibition": "12% (inactive)"},
      {"molecule": "S=C(Nc1ccc(Oc2ccccc2)cc1)Nc1cccnc1", "inhibition": "-26.6% [at 20 µM] (inactive)"},
      {"molecule": "C/C(=N\\NC(=O)C1COc2ccccc2O1)c1ccc(C)o1", "note": "(stereo not given)", "inhibition": "13.3% (inactive)"},
      {"molecule": "C/C(=N\\NC(=O)c1ccc(F)cc1)c1ccccn1", "inhibition": "86.6% (active)"},
      {"molecule": "COc1cc(/C=C2\\SC(=S)N(NC(=O)c3ccncc3)C2=O)ccc1O", "inhibition": "49.4% (inactive)"},
      {"molecule": "COc1ccc(CNC(=O)Nc2cccc3ccccc23)cc1", "inhibition": "7.6% (inactive)"},
      {"molecule": "CCC(C)(C)NC(=O)C1CCN(c2nc(OC)nc(OC)n2)CC1", "inhibition": "-16.1% (inactive)"},
      {"molecule": "O=C1COc2ccc(S(=O)(=O)NCc3ccc(Cl)cc3)cc2N1", "inhibition": "-23.4% (inactive)"},
      {"molecule": "O=[N+]([O-])c1ccc(Nc2ccccc2)c2nonc12", "inhibition": "7.5% (inactive)"},
      {"molecule": "COc1cc(NS(=O)(=O)c2ccc(C)cc2)c2ncccc2c1", "inhibition": "7.9% (inactive)"},
      {"molecule": "CCOc1ccc2nc(NC(=O)c3cnc(C)cn3)sc2c1", "inhibition": "54.4% (inactive)"},
      {"molecule": "C/C(=N\\NC(=O)c1ccc2c(c1)OCO2)c1cccnc1", "inhibition": "14.6% (inactive)"},
      {"molecule": "O=C(NCc1ccccn1)C(=O)NN=C1CCCCCCCCCCC1", "inhibition": "-9.2% [at 20 µM] (inactive)"},
      {"molecule": "CCOc1cc(/C=C2\\SC(=N)N(c3nccs3)C2=O)ccc1OCCN1CCOCC1", "inhibition": "-3.5% (inactive)"},
      {"molecule": "CCOC(=O)N1CCN(C(=O)COc2cccc3c2CCN(Cc2cccc(C)c2)C3=O)CC1", "inhibition": "8% (inactive)"},
      {"molecule": "Cc1nc(Nc2nc3ccccc3o2)nc2c1CCC2", "inhibition": "21.7% (inactive)"},
      {"molecule": "O=c1[nH]c(-c2ccccn2)nc2ccccc12", "inhibition": "13.8% (inactive)"},
      {"molecule": "O=C(CSc1cccc2cccnc12)N/N=C/c1ccc(F)cc1", "inhibition": "17.3% (inactive)"},
      {"molecule": "O=[N+]([O-])c1ccc2nc(-c3ccccc3)cc(-c3ccccc3)c2c1", "inhibition": "14.3% (inactive)"},
      {"molecule": "Cc1c(Cl)cccc1NC(=S)N1CCCN(Cc2ccccc2F)C1", "inhibition": "-15.1% (inactive)"},
      {"molecule": "Cc1cc(OCC(=O)Nc2ccc(S(=O)(=O)N3CCN(C)CC3)cc2)ccc1Cl", "inhibition": "-13.3% (inactive)"},
      {"molecule": "COc1ccc(CCN2C(=O)C(Oc3ccccc3)C2c2ccc3c(c2)OCO3)cc1", "note": "(stereo not given)", "inhibition": "-53.4% (inactive)"},
      {"molecule": "Cc1cc(C)n2nc(SCC(=O)NC3CCCCC3)nc2n1", "inhibition": "-29.2% (inactive)"},
      {"molecule": "C/C(=N\\NC(=O)COc1ccccc1-c1ccccc1)c1cccnc1", "inhibition": "-42.8% (inactive)"},
      {"molecule": "O=C1c2ccccc2C(=O)N1c1ncc(Cc2ccc(Cl)cc2)s1", "inhibition": "-50.6% (inactive)"},
      {"molecule": "O=C(O)/C(=C/c1ccco1)c1ccccc1", "inhibition": "-9.6% (inactive)"},
      {"molecule": "COc1ccc(NC(=O)CCCN2C(=O)C(c3ccccc3)Oc3cccnc32)cc1OC", "note": "(stereo not given)", "inhibition": "7% (inactive)"},
      {"molecule": "C/C(=N\\Nc1nc(-c2ccccn2)nc2ccccc12)c1ccc(F)cc1", "inhibition": "31.6% (inactive)"},
      {"molecule": "CC(Oc1ccccc1)C(=O)Nc1nnc(S(=O)(=O)Nc2ccccc2)s1", "note": "(stereo not given)", "inhibition": "-37.1% [at 20 µM] (inactive)"},
      {"molecule": "C=CCN1C(=O)/C(=C\\C=C2\\N(C)c3ccccc3C2(C)C)SC1=S", "inhibition": "3.2% (inactive)"},
      {"molecule": "CCn1c(SCC(=O)NC2CCCCC2)nnc1-c1ccco1", "inhibition": "-10.6% (inactive)"},
      {"molecule": "COc1ccc(CCC(N)=O)cc1OC", "inhibition": "-31.9% (inactive)"},
      {"molecule": "O=C(O)c1ccccc1NS(=O)(=O)c1cccc2cccnc12", "inhibition": "1.8% (inactive)"},
      {"molecule": "CCOc1ccc(N=Nc2ccc(O)c3ncccc23)cc1", "inhibition": "32% (inactive)"},
      {"molecule": "CC1=NN(c2ccccc2)C(=O)/C1=C\\C=C\\c1ccccc1", "inhibition": "-34.7% (inactive)"},
      {"molecule": "O=[N+]([O-])c1c(Nc2cccc(O)c2)cc(Cl)c2nonc12", "inhibition": "114% [at 20 µM] (active)"},
      {"molecule": "CN1N=C(C(=O)N2CCc3c([nH]c4ccccc34)C2c2ccccc2Cl)CCC1=O", "note": "(stereo not given)", "inhibition": "-7% (inactive)"},
      {"molecule": "Cn1ccnc1Sc1cc(NCCCO)c([N+](=O)[O-])c2nonc12", "inhibition": "41.5% (inactive)"},
      {"molecule": "O=c1cc(-c2ccccc2)[nH]n1-c1nc2ccccc2[nH]1", "inhibition": "11.5% (inactive)"},
      {"molecule": "O=C(COc1ccccc1)Nc1nnc(S(=O)(=O)N2CCCC2)s1", "inhibition": "-9.4% (inactive)"},
      {"molecule": "COc1cccc(C(=O)Nc2nnc(-c3cccs3)o2)c1", "inhibition": "-17.8% (inactive)"},
      {"molecule": "Oc1csc(Cc2nc(-c3ccc4ccccc4c3)cs2)n1", "inhibition": "22.5% (inactive)"},
      {"molecule": "CCCc1nc2sc3c(=O)n(N)cnc3c2c2c1CCCC2", "inhibition": "-14.5% (inactive)"},
      {"molecule": "CSc1oc(-c2ccccc2)nc1S(=O)(=O)c1ccc(F)cc1", "inhibition": "-25.9% (inactive)"},
      {"molecule": "O=C(NCCc1ccccc1)C1CC(=O)N(C2CCCC2)C1", "note": "(stereo not given)", "inhibition": "-27.2% (inactive)"},
      {"molecule": "Cc1ccn2c(CNCCCn3cccn3)c(C(=O)N3CCCCCC3)nc2c1", "inhibition": "13.8% [at 20 µM] (inactive)"},
      {"molecule": "COc1ccc(CC(=O)Nc2ccc(C(C)=O)cc2)cc1", "inhibition": "-81.9% [at 20 µM] (inactive)"},
      {"molecule": "CCc1ccc(CN2CCC(C(=O)Nc3cccc(-c4nnc(C)s4)c3)CC2)o1", "inhibition": "-24.6% (inactive)"},
      {"molecule": "COc1ccccc1-c1ccc(Nc2cccc(C(F)(F)F)c2)nn1", "inhibition": "-2.2% (inactive)"},
      {"molecule": "Cc1cc(OCC(=O)Nc2ccc(S(=O)(=O)N3CCN(C)CC3)cc2)ccc1Br", "inhibition": "3.2% (inactive)"},
      {"molecule": "CCCCN1C(=O)/C(=C/C=C2\\N(C)c3ccccc3C2(C)C)SC1=S", "inhibition": "6.8% (inactive)"},
      {"molecule": "O=C1CN(C(=O)Cn2ncc(Cl)c(Cl)c2=O)c2ccccc2N1", "inhibition": "53.5% (inactive)"},
      {"molecule": "CCOC(=O)C1CCN(S(=O)(=O)c2cc(C(=O)N3CCCCC3)ccc2OC)CC1", "inhibition": "2.3% (inactive)"},
      {"molecule": "Cc1cn(-c2cc(C(=O)Nc3ccc(C)c(NC(=O)C(=O)c4c[nH]c5ccccc45)c3)cc(C(F)(F)F)c2)cn1", "inhibition": "0.6% (inactive)"},
      {"molecule": "COc1cc2c(c(OC)c1OC)-c1c(cc3c(c1OC)OCO3)[C@@H](OC(C)=O)[C@H](C)[C@H](C)C2", "inhibition": "20.4% (inactive)"},
      {"molecule": "CCN(c1ccccc1)S(=O)(=O)c1ccc(NC(=O)c2nc(S(C)(=O)=O)ncc2Cl)cc1", "inhibition": "38.4% (inactive)"},
      {"molecule": "C/C(=N\\NC(=O)c1ccccc1)c1cccc(Br)c1", "inhibition": "21.6% (inactive)"},
      {"molecule": "Cc1cccc(-n2c(SCc3ccc(C#N)cc3)nnc2-c2c[nH]c3ccccc23)c1", "inhibition": "6.1% (inactive)"},
      {"molecule": "COc1cc2c(cc1OC)C1(CCCC1)CNC2C", "note": "(stereo not given)", "inhibition": "7.4% (inactive)"},
      {"molecule": "COc1ccc(/C=C/C(=O)OCC(=O)N2CC(=O)Nc3ccccc32)cc1S(=O)(=O)N1CCOCC1", "inhibition": "-27.5% (inactive)"},
      {"molecule": "O=C(O)CCC(=O)N1N=C(c2cccs2)CC1c1cccc([N+](=O)[O-])c1", "note": "(stereo not given)", "inhibition": "-24.4% [at 20 µM] (inactive)"},
      {"molecule": "O=C(NNc1nc2c(F)cc(F)cc2s1)c1ccccc1", "inhibition": "30.3% (inactive)"},
      {"molecule": "COc1ccc(C(=O)Nc2ccccc2C(=O)N/N=C/c2ccncc2)cc1OC", "inhibition": "-18.4% (inactive)"},
      {"molecule": "COCCN=c1scc(-c2cc(OC)c(OC)c(OC)c2)n1/N=C/c1c(C)[nH]c2ccccc12", "inhibition": "26.6% (inactive)"},
      {"molecule": "COc1ccccc1N1CCN(C(=O)c2cnn3cccnc23)CC1", "inhibition": "24.4% (inactive)"},
      {"molecule": "CN(C)c1ccc(P(=O)(Nc2cccc(C(F)(F)F)c2)N2CCOCC2)c(NC(=O)c2cccs2)c1", "note": "(stereo not given)", "inhibition": "41.3% (inactive)"}
    ]}
  ]
}
